# In all, about 290,000 compounds went through this assay and about 3,300 (1.1%) were called active. Shown is part of a subset that was picked to be rich in actives. Unmarked numbers belong to inactive results. No stated cut-off is given here; in the data, active means binding response below about 67% or above about 130%; inconclusive means no clear call, values can overlap the other calls; inactive means in between.
# Target: Mitogen-activated protein kinase kinase kinase 2 (Homo sapiens) (UniProt Q9Y2U5)
# Assay: modulators of MEK5 binding to wildtype MEKK2, primary screen, biochemical, multiplex bead flow cytometry, Alexa488-MEK5 (AID 1531)
# Details: Alexa488-MEK5 binding to MEKK2 WT, at 10 µM, actives lie on both sides
row,Structure (SMILES),binding response (% of control)
1,CCN(CC)CCN1C(=O)C2C(C(=O)Nc3ccc(Br)cc3)C3C=CC2(O3)C1C(=O)NC1CCCCC1 (stereo not given),106%
2,Cc1cc(CN(C)C(=O)c2cc(COc3ccc(C)c(C)c3)on2)n[nH]1,109%
3,CSc1ccc(S(=O)(=O)N2CCC(C(=O)NCc3ccncc3)CC2)cc1,105%
4,COc1ccc(-c2csc3ncnc(N4CCN(S(=O)(=O)c5ccccc5C#N)CC4)c23)cc1,107%
5,CC(Sc1nnc(-c2ccccc2F)n1C1CC1)C(N)=O (stereo not given),104%
6,CCCOc1ccc(C(=O)NCCc2ccccc2)cc1,94%
7,O=C(COc1ccc(Cl)cc1)Nc1ccc2c(c1)OCO2,100%
8,COc1ccc(CNC(=O)[C@@H]2CC=C[C@@H]3CCN(C4CC4)C(=O)[C@@H]32)cc1,98%
9,CC(Sc1nc2cc(Cl)ccc2s1)C(=O)Nc1ccc2c(c1)OCO2 (stereo not given),78%
10,C#CC(C)(C)NC(=O)CSc1nc2c(c(=O)n(C)c(=O)n2C)n1CCCC,106%
11,CCOc1ccc(CC(=O)NC2CCN(Cc3ccccc3)CC2)cc1,108%
12,COCC(C)NC(=O)COc1nncc2ccccc12 (stereo not given),40% [inhibitor] (active)
13,CCCCOc1ccc(C(=O)NN2CCN(C)CC2)cc1,99%
14,O=C1c2ccccc2S(=O)(=O)c2cc(N3CCN(c4ccccn4)CC3)ccc21,97%
15,Cc1cccc(N(C(=O)c2sc(C)nc2C)C(C(=O)NCC2CCCO2)c2ccccc2)c1 (stereo not given),106%
16,CCn1c(SCc2ccccc2)nc2cc(OC)c(OC)cc2c1=O,105%
17,O=C(NCc1nnc(SCC(=O)N2CCCCCC2)o1)c1ccc(F)cc1,102%
18,CCc1cccc(C)c1NS(=O)(=O)c1cc(Br)cnc1N,92%
19,Cc1ccc(-c2nc(CSCC(=O)NC3CCN(Cc4ccccc4)CC3)c(C)o2)cc1,107%
20,CCN(CC)c1ccc(/C=N/NC(=O)CNC(=O)c2cccs2)cc1,92%

row,Structure (SMILES),binding response (% of control)
1,Cc1cc(NC(=O)COc2ccc(Cl)cc2Cl)n(CCC#N)n1,88%
2,CCOC(=O)C1(CCOc2ccccc2)CCN(Cc2cc(OC)c(O)cc2Cl)CC1,126%
3,COc1cccc(Nc2ncccc2C(=O)O)c1,4% [inhibitor] (active)
4,CC(NS(=O)(=O)c1ccc(Cl)cc1)C(=O)Nc1ccc2c(c1)OCCO2 (stereo not given),97%
5,O=C(NCCc1ccc(Cl)cc1)C1CC(=O)N(C2CCCCC2)C1 (stereo not given),98%
6,O=C(c1ccccc1)c1ccc(C(=O)N2CCN(c3ccccc3)CC2)cc1,102%
7,Cc1ccc(N(CCC(=O)O)S(=O)(=O)c2cccc(C(F)(F)F)c2)cc1,4% [inhibitor] (active)
8,CC(C)c1c(C(=O)N/N=C/c2ccccc2C(=O)O)nnn1-c1nonc1N,102%
9,Cc1c(C)n(Cc2ccc(Cl)cc2)c2ccc(C(=O)NCCCN3CCOCC3)cc12,138% (active)
10,Cc1cc(C)cc(C(=O)NC(CC(N)=O)c2ccc(N3CCC(N4CCCCC4)CC3)c([N+](=O)[O-])c2)c1 (stereo not given),105%
11,c1csc(-c2nc(-c3ccncc3)no2)c1,94%
12,O=C(Nc1ccc2c(c1)OCO2)c1sc2cc(Cl)ccc2c1Cl,19% (active)
13,COCCNC(=O)CSc1nc2sccc2c(=O)n1-c1ccccc1,101%
14,CC1CN(C(=O)CCC(=O)NCc2cccnc2)c2ccccc2O1 (stereo not given),103%
15,O=C(Nc1ccc(Cl)c(Cl)c1)c1ccccc1NC(=O)C1CC=CCC1C(=O)O (stereo not given),104%
16,COc1cc(-c2nc(-c3ccncc3)no2)cc(OC)c1OC,-3% [inhibitor] (active)
17,Nc1cc(N)nc(SCc2cccc(F)c2)n1,104%
18,CCN1CCN(CCNC(=O)c2ccc3c(c2)NC(=O)/C(=C\c2ccc(OC)c(OC)c2)S3)CC1,131%
19,O=C(OCc1cc(Cl)ccc1OC(F)F)c1cccnc1,281% (active)
20,Cc1nc2ccccc2nc1N/N=C/c1ccc(O)cc1O,101%

row,Structure (SMILES),binding response (% of control)
1,O=C(CCN1CCc2ccccc2C(O)(c2ccccc2)C1)c1ccc2c(c1)OCCO2 (stereo not given),103%
2,C[n+]1cc(-c2ccccc2)oc1-c1ccccc1,100%
3,O=C(CN1C(=O)c2cccnc2Oc2ccc(Cl)cc21)Nc1ccc(F)cc1,50% [inhibitor] (active)
4,CC(C)C[C@H](NC(=O)C1CCC(CNC(=O)[C@@H]2CCCN2C(=O)OC(C)(C)C)CC1)C(=O)O (stereo not given in full),103%
5,CC1CC(C)CN(S(=O)(=O)c2cccc3nonc23)C1 (stereo not given),109%
6,O=C(O)C(c1ccccc1)N1C(=O)/C(=C\c2ccc(-c3cccc(Cl)c3)o2)SC1=S (stereo not given),85%
7,COCCCNC(=O)/C=C/c1ccc(OCc2c(F)cccc2Cl)cc1,106%
8,CC1CN(C(=O)CCC(=O)NCCCN2CCC(Cc3ccccc3)CC2)c2cc(Cl)ccc2O1 (stereo not given),163% (active)
9,CCc1ccc(NC(=O)Cn2nnc(C(=O)NCc3ccc(OC)cc3)c2N)cc1,104%
10,Cc1c(C(=O)N2CCN(c3ccc(F)cc3)CC2)oc2c1C(=O)CCC2,104%
11,Cc1onc(-c2ccccc2Cl)c1C(=O)NCCn1ccc2ccccc21,98%
12,O=C(CN1CCN(S(=O)(=O)c2cc(Cl)ccc2Cl)CC1)c1ccc(O)c(O)c1,97%
13,COc1ccccc1N1N=C(c2cccs2)CC1c1ccccc1 (stereo not given),93%
14,CCOc1ccccc1N1C(=O)CC(Sc2nccc(C)n2)C1=O (stereo not given),105%
15,C#CCOCCOCCOCCNc1nc(N2CCN(C(=O)C([C@@H](C)CC)n3cc(C(N)COC(=O)C(F)(F)F)nn3)CC2)nc(N2CCN(C(=O)[C@H](Cc3ccc(O)cc3)n3cc(C(N)[C@H](C)CC)nn3)CC2)n1 (stereo not given in full),120%
16,COc1cc(-c2nnc(Cn3cc(C(F)(F)F)ccc3=O)o2)cc(OC)c1OC,3% [inhibitor] (active)
17,O=C(OCC(=O)N1CCN(C(=O)c2ccco2)CC1)c1cccc(O)c1,106%
18,COc1ccc(-c2ccc(CNCCCN3CCOCC3)o2)cc1Cl,106%
19,CCn1c(SCC(=O)Nc2ccc3c(c2)OCCO3)nnc1-c1ccncc1,106%
20,O=[N+]([O-])c1ccc(N=Cc2c(O)ccc3ccccc23)cc1,95%
